# Pf Dd2 growth – P. falciparum Dd2 growth inhibitors, primary screen, SYBR Green fluorescence, single dose replicates | hit rate 2.3% among 94,000 | AID 1159554, 2015 | activity change, % at 10 µM | 72 h; hits give low values; in the data active = activity change below about -80%; inconclusive = no clear call, values can overlap the other calls
# T cruzi growth-1 – T. cruzi intracellular proliferation inhibitors, primary screen, cell-based, beta-gal Tulahuen parasites, NIH3T3 host, luminescence | T. cruzi beta-gal in NIH3T3, GalScreen luminescence, 90 h | inhibition, % at 8.34 µM | hit rate 5.9% among 77,000 | AID 624255, 2012;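 active = mean inhibition above about 93%, with at least 55% of replicates each passing it, limit read from the data, passing the limit was not always enough; inconclusive = only one of those two conditions holds; inactive = neither condition holds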
# C diff growth – C. difficile growth inhibitors, primary screen, HTS | Clostridium difficile clinical isolate growth, OD600, 24 h; hits give low values | growth activity, negative = inhibition, % at 16 µg/mL (by protocol) | hit rate 0.25% among 86,000 | AID 1259249, 2017;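 active = mean growth activity at or below -80% and every replicate also at or below -80%; inconclusive = mean at or below -80% but some replicate above -80%; inactive = mean growth activity above -80%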
# T cruzi growth-2 – T. cruzi intracellular proliferation inhibitors, confirmation, cell-based, NIH3T3 host, beta-gal parasite, luminescence, cherry-pick | hit rate 72% among 5,600 | shares compounds with T cruzi growth-1 | T. cruzi beta-gal in NIH3T3, GalScreen luminescence, 90 h | AID 651739, 2012 | inhibition, % at 8.35 µM;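 active = mean replicate inhibition above about 95% and at least 55% of replicates individually reaching it, limit read from the data; inconclusive = only one of the two criteria is met; inactive = neither criterion is met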
# T cruzi growth-3 – inhibitors of intracellular T. cruzi replication, confirmation, NIH3T3 host cells, beta-gal parasites, cherry-pick, set 2. shares compounds with T cruzi growth-1. T. cruzi beta-gal in NIH3T3, GalScreen luminescence, 90 h. inhibition, % at 2.09 µM. hit rate 21% among 5,600. AID 651740, 2012;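 active = mean inhibition above about 95%, with at least 55% of replicates also reaching it, limit read from the data; inconclusive = meets just one of the two conditions; inactive = meets neither condition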
# NIH3T3 tox – cytotoxicity in mouse NIH/3T3 fibroblasts, confirmation, cytotoxicity control for T. cruzi proliferation inhibitor project, cell-based, cherry-pick, single point; shares compounds with T cruzi growth-1; AID 651742, 2012; hit rate 14% among 5,600; cytotoxicity (signal decrease), % at 8.35 µM; NIH/3T3 viability, CellTiter-Glo ATP luminescence, 90 h;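 active = mean signal decrease across replicates above about 35% based on untreated-well scatter, with enough replicates individually passing, limit read from the data; inconclusive = no rule stated though some were filed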
# NIH3T3 tox 2 – NIH/3T3 fibroblast cytotoxicity, confirmation, cytotoxicity control, cell-based, cherry-pick, single point, set 2; shares compounds with T cruzi growth-1; NIH/3T3 viability, CellTiter-Glo ATP luminescence, 90 h; inhibition, % at 24.9 µM; hit rate 56% among 5,600;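 active = mean loss of cell viability signal at or above a set limit, and enough replicates individually reaching it; inconclusive = meets only the mean limit or only the replicate share; inactive = meets neither condition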
# Hits are given with their value; . = inactive; ? = inconclusive; / = no result shown. Shown are actives, neighbours in structure and some others; about 6.7% of the full set was active somewhere.
SMILES,Pf Dd2 growth,T cruzi growth-1,C diff growth,T cruzi growth-2,T cruzi growth-3,NIH3T3 tox,NIH3T3 tox 2
CCCNC(=O)N1CC2(CCN(C(=O)c3ccncc3)CC2)c2c([nH]c3cc(OC)ccc23)[C@H]1CO,.,/,.,/,/,/,/
CC=Cc1ccc2n(c1=O)C[C@@H]1[C@@H](CO)[C@H](C(=O)NCCc3ccncc3)N(Cc3cncnc3)[C@H]21 (mixture of isomers),.,.,.,/,/,/,/
N#C[C@@H]1[C@@H](c2ccccc2)[C@@H](CO)N1C(=O)c1cccnc1,.,.,.,/,/,/,/
C[C@H](CO)N1C[C@H](C)[C@H](CN(C)Cc2ccc3cccnc3c2)OCc2cnnn2CCCC1=O,.,111,.,.,.,.,.
COCC(=O)N1CCCCN2[C@@H](CO)[C@@H](c3ccc(-c4ccc(C)cc4)cc3)[C@@H]2C1,.,107,.,.,.,.,26
C[C@@H]1CN([C@@H](C)CO)C(=O)c2cc(C#CCN(C)C)cnc2O[C@@H]1CN(C)Cc1ccc(C(=O)O)cc1,.,109,.,?,.,.,.
C[C@H]1CN([C@@H](C)CO)C(=O)Cc2cc(NC(=O)Cn3cnnn3)ccc2O[C@H]1CN(C)C(=O)Nc1ccc(F)cc1,.,.,/,/,/,/,/
C[C@@H]1CN([C@H](C)CO)C(=O)c2cc(NS(=O)(=O)c3cccs3)ccc2O[C@@H](C)CCCCO[C@@H]1CN(C)Cc1ccc(C(F)(F)F)cc1,.,97.6,.,.,114.0,.,53.6
C[C@H](CO)N1C[C@H](C)[C@@H](CN(C)Cc2ccc(C(F)(F)F)cc2)OCCCC[C@H](C)Oc2ccc(NS(=O)(=O)c3cccs3)cc2C1=O,.,?,.,98.8,105.1,43.8,106.1
C[C@H]1CN([C@@H](C)CO)C(=O)c2cc(/C=C/c3ccccc3)cnc2O[C@H]1CN(C)Cc1ccccc1,.,.,.,/,/,/,/
O=C(C[C@@H]1CC[C@H]2[C@@H](COC[C@@H](O)CN2CC2CCCC2)O1)NCc1ccc(Cl)cc1,.,/,.,/,/,/,/
C[C@H]1CCCCO[C@@H](CN(C)C(=O)Nc2ccc(C(F)(F)F)cc2)[C@@H](C)CN([C@@H](C)CO)C(=O)c2cc(NC(=O)Nc3ccc(C(F)(F)F)cc3)ccc2O1,.,125.6,.,109.4,111.2,.,.
O=C(C[C@@H]1C[C@H]2c3cc(NC(=O)c4ccc5c(c4)OCO5)ccc3O[C@H]2[C@H](CO)O1)NCc1ccc(Oc2ccccc2)cc1,.,113,.,103,.,69,51
C[C@@H]1CCCCO[C@@H](CN(C)S(=O)(=O)c2ccccc2)[C@@H](C)CN([C@H](C)CO)C(=O)c2cc(NC(=O)Nc3cccc4ccccc34)ccc2O1,.,.,.,/,/,/,/
COc1ccc(-c2ccc([C@H]3[C@H](C#N)N(C(=O)C4CC4)[C@H]3CO)cc2)cc1,.,.,.,/,/,/,/
CCCNC(=O)N1[C@@H](C#N)[C@@H](c2ccc(C#Cc3cccc(F)c3)cc2)[C@@H]1CO,.,99.9,.,102.6,.,.,49.5
C[C@@H]1CN([C@H](C)CO)S(=O)(=O)c2ccc(C#Cc3ccccc3)cc2O[C@H]1CN(C)S(=O)(=O)c1ccccc1F,.,129,.,98,.,.,?
CCS(=O)(=O)N1CCCCN2[C@H](CO)[C@@H](c3ccc(-c4ccc(C#N)cc4)cc3)[C@@H]2C1,.,.,.,/,/,/,/
C[C@H]1CN([C@@H](C)CO)C(=O)c2c(c3ccccc3n2C)-c2ccccc2CO[C@@H]1CN(C)S(=O)(=O)c1cccc(C#N)c1,.,.,.,/,/,/,/
CCCC#Cc1ccc([C@@H]2[C@H](CO)N3CCCCN(Cc4cccnc4)C[C@@H]23)cc1,.,103,.,105,.,.,104
C[C@H](CO)N1C[C@H](C)[C@@H](CN(C)Cc2ccc3c(c2)OCO3)OCCCC[C@H](C)Oc2ccc(NC(=O)c3ccncc3)cc2C1=O,.,103,.,.,.,.,.
Cc1cccc(S(=O)(=O)N2C[C@@H](O)COC[C@@H]3O[C@H](CC(=O)Nc4ccc(-c5ccccc5)cc4)CC[C@H]32)c1,.,119,.,107,.,?,41
COC(=O)C[C@@H]1C[C@@H]2c3cc(NC(=O)c4cccnc4)ccc3O[C@@H]2[C@@H](CO)O1,.,.,.,/,/,/,/
O=S(=O)(c1ccccc1)N1CCCCN2[C@H](CO)[C@H](c3ccc(C#Cc4ccccc4)cc3)[C@H]2C1,.,.,.,/,/,/,/
Cc1noc(C)c1NC(=O)Nc1ccc2c(c1)CC(=O)N([C@H](C)CO)C[C@H](C)[C@@H](CN(C)C(=O)Nc1ccc(C(F)(F)F)cc1)O2,.,.,.,/,/,/,/
SMILES,Pf Dd2 growth,T cruzi growth-1,C diff growth,T cruzi growth-2,T cruzi growth-3,NIH3T3 tox,NIH3T3 tox 2
CC(C)CC#Cc1ccc2c(c1)O[C@H](CN(C)Cc1ccccc1)[C@@H](C)CN([C@H](C)CO)S2(=O)=O,.,106,.,97,.,.,105
COc1ccc(CNC(=O)C[C@@H]2C[C@H]3c4cc(NC(=O)CN(C)C)ccc4O[C@H]3[C@H](CO)O2)cc1,.,.,.,/,/,/,/
C[C@@H]1CN([C@H](C)CO)C(=O)c2cc(NS(=O)(=O)c3ccc(Cl)cc3)ccc2O[C@@H](C)CCCCO[C@H]1CN(C)S(=O)(=O)c1cccs1,.,.,.,/,/,/,/
C[C@@H]1CN([C@@H](C)CO)C(=O)c2cc(NC(=O)Nc3cccc4ccccc34)ccc2O[C@@H](C)CCCCO[C@@H]1CN(C)Cc1ccc2c(c1)OCO2,-90,102,/,110,.,.,.
COc1cccc(S(=O)(=O)N2CCCCN3[C@H](C2)[C@H](c2ccc(C#CC4CC4)cc2)[C@@H]3CO)c1,.,.,.,/,/,/,/
Cc1ccc(S(=O)(=O)Nc2ccc3c(c2)C(=O)N([C@@H](C)CO)C[C@H](C)[C@H](CN(C)S(=O)(=O)c2ccc(Cl)cc2)OCCCC[C@@H](C)O3)cc1,-85.7,98.7,.,101.8,113.1,.,46.9
C[C@H](CO)N1C[C@H](C)[C@@H](CN(C)S(=O)(=O)c2ccc(Cl)cc2)Oc2ccc(NC(=O)Nc3cccc4ccccc34)cc2C1=O,.,/,.,/,/,/,/
Cc1ccc(S(=O)(=O)N(C)C[C@H]2Oc3cc(C#Cc4ccccc4)ccc3S(=O)(=O)N([C@H](C)CO)C[C@H]2C)cc1,.,/,.,/,/,/,/
CC=Cc1ccc2n(c1=O)C[C@@H]1[C@@H](CO)[C@H](C(=O)N3CCc4ccccc4C3)[C@H]2N1Cc1cocn1 (mixture of isomers),.,.,.,/,/,/,/
O=S(=O)(c1ccc(F)cc1)N1CCCCN2[C@H](CO)[C@H](c3ccc(C#CC4CC4)cc3)[C@@H]2C1,.,.,.,/,/,/,/
C[C@@H]1CCCCO[C@H](CN(C)C(=O)CCC(F)(F)F)[C@H](C)CN([C@H](C)CO)C(=O)c2cc(NS(=O)(=O)c3ccc(F)cc3)ccc2O1,.,/,.,/,/,/,/
CN(C)C(=O)c1ccc(-c2ccc3c(c2)[C@H]2[C@H](CCN2C(=O)C2CCCCC2)[C@@H](CO)N3C)cc1,.,/,.,/,/,/,/
CC(C)NC(=O)Nc1ccc2c(c1)C(=O)N([C@H](C)CO)C[C@@H](C)[C@H](CN(C)Cc1ccccc1)OCCCC[C@H](C)O2,.,.,.,/,/,/,/
COCC#Cc1ccc2c(c1)O[C@H](CN(C)S(=O)(=O)c1cccc(OC)c1)[C@@H](C)CN([C@@H](C)CO)S2(=O)=O,.,.,.,/,/,/,/

# Screening data from PubChem.
